Several values for one entry are separate records, joined by “and”; a condition that tells them apart may be missing. Identical values can stand only once. Records with an inconclusive call do not appear. Activity calls are given as the source filed them. Calls follow the shape of the dose curve; as a rule, active = well fitted curve in the direction sought with a large enough effect; inconclusive = small, poorly fitted or top-dose-only effect, or another doubt; inactive = no such curve, though single readings can be large; an effect the other way counts as inactive or inconclusive.
How the values were obtained:
[1] = P-glycoprotein substrates identified in KB-8-5-11 adenocarcinoma cell line, qHTS therapeutic library screen (AID 1346987); also: nearly all actives have a fitted effect of over 65% in size
Outline: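 Steps: plate 500 KB-8-5-11 cells/well in DMEM + 10% FCS (colchicine removed); pin compounds in dose-response; incubate 72 h, 37 degree C, 5% CO2; add CellTiter-Glo, 5 min; read luminescence.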

[2] = NS1 protein of Zika virus - qHTS assay to identify small molecule inhibitors in human HEK 293 cells (AID 1347053); also: nearly all actives have a fitted effect of over 55% in size
Outline: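 Inhibition of NS1 expression was scored in HEK 293 cells given compound 1 h ahead of MR766 virus (MOI = 0.5). Following 24 h at 37 C, two anti-NS1 antibodies generated a TR-FRET signal, scaled between uninfected and infected controls.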

[3] = qHTS of pediatric cancer cell lines to identify multiple opportunities for drug repurposing: Primary screen for DAOY cells (AID 1347090); also: nearly all actives have a fitted effect of over 55% in size
Outline: (§1)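 Viability measured as metabolically active cells via CellTiter-Glo luminescence following 48 hours of compound exposure, 11-point dilutions in confirmatory testing. 500-1,000 cells/well plated 5 hours before dosing; controls were DMSO and 2.3 µM bortezomib.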

[4] = qHTS of pediatric cancer cell lines to identify multiple opportunities for drug repurposing: Primary screen for SJ-GBM2 cells (AID 1347091)
Outline: as §1

[5] = qHTS of pediatric cancer cell lines to identify multiple opportunities for drug repurposing: Primary screen for SK-N-MC cells (AID 1347093)
Outline: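 Metabolically active cells were quantified by ATP-dependent luminescence (CellTiter-Glo, 15 min at room temperature) following 48 h treatment. Cells had been plated at 500-1,000 per well and settled for 5 h beforehand.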

[6] = qHTS of pediatric cancer cell lines to identify multiple opportunities for drug repurposing: Primary screen for NB-EBc1 cells (AID 1347095)
Outline: (§2)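 Phenotypic viability qHTS, 48 h compound exposure, CellTiter-Glo luminescence read-out; multi-concentration dosing so that potency and efficacy derive directly from the primary screen's curves.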

[7] = qHTS of pediatric cancer cell lines to identify multiple opportunities for drug repurposing: Primary screen for U-2 OS cells (AID 1347096); also: nearly all actives have a fitted effect of over 50% in size
Outline: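 Viability after 48 h compound treatment at 37C, 500-1,000 cells/well, read as ATP luminescence with CellTiter-Glo. Primary screens used 11-point (MIPE, 0.78 nM-46 µM) or 8-point (NPC, 0.59 nM-46 µM) final concentrations; follow-up screens used 11-point dilutions.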

[8] = qHTS of pediatric cancer cell lines to identify multiple opportunities for drug repurposing: Primary screen for Saos-2 cells (AID 1347097); also: nearly all actives have a fitted effect of over 40% in size
Outline: as §2

[9] = qHTS of pediatric cancer cell lines to identify multiple opportunities for drug repurposing: Primary screen for TC32 cells (AID 1347089); also: nearly all actives have a fitted effect of over 60% in size
Outline: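 Luminescent ATP read-out (CellTiter-Glo) of metabolically active TC32 cells after 48 h exposure. Concentration-response curves came from 11-point (MIPE, 0.78 nM–46 µM) or 8-point (NPC, 0.59 nM–46 µM) primary titrations; follow-up used 11 points.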

[10] = qHTS of pediatric cancer cell lines to identify multiple opportunities for drug repurposing: Primary screen for A673 cells (AID 1347092); also: nearly all actives have a fitted effect of over 45% in size
Outline: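 Cell viability of A673 measured by CellTiter-Glo ATP luminescence after 48 hours compound exposure. Dilution series spanned 0.78 nM to 46 µM (MIPE, 11-point) or 0.59 nM to 46 µM (NPC, 8-point); bortezomib 2.3 uM positive control.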

[11] = qHTS of pediatric cancer cell lines to identify multiple opportunities for drug repurposing: Primary screen for BT-37 cells (AID 1347094)
Outline: as §2

[12] = qHTS of pediatric cancer cell lines to identify multiple opportunities for drug repurposing: Primary screen for SK-N-SH cells (AID 1347098); also: nearly all actives have a fitted effect of over 65% in size
Outline: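 Cells (500-1,000/well) rested 5 h, then received compounds for 48 h; metabolically active cells were measured by CellTiter-Glo luminescence. Final concentrations spanned up to 46 µM (MIPE, 11-point) or 0.59 nM-46 µM (NPC, 8-point) in primary screens, 11-point in follow-ups.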

Measured: Potency
Potency is read from the fitted curve at half-maximal effect.

CCCCCCNC(=O)n1cc(F)c(=O)[nH]c1=O
active: [1] 6.51 µM | [5] 16.6 µM | [6] 2.99 µM and 4.18 µM
inactive: [2] | [3] | [4] | [7] | [8]

CN(Cc1cc(Br)cc(Br)c1N)C1CCCCC1
not listed: [4] | [5] | [6] | [8]
inactive: all other assays above

Nc1[nH]c(=O)ncc1F
not listed: [1] | [4] | [6] | [11]
inactive: all other assays above

Cc1c(-c2ccc(O)cc2)n(Cc2ccc(OCCN3CCCCCC3)cc2)c2ccc(O)cc12
inactive: [2] | [9] | [4] | [10] | [11] | [7] | [12]

O=C(O)c1ccc(-n2nc(-c3ccccc3O)nc2-c2ccccc2O)cc1
inactive: [2]
active: [4] 20.9 µM | [11] 24.6 µM | [6] 8.33 µM

CCCCc1oc2ccc(NS(C)(=O)=O)cc2c1C(=O)c1ccc(OCCCN(CCCC)CCCC)cc1
active: [1] 26.4 µM and 16.4 µM | [2] 11.8 µM | [4] 11.8 µM | [10] 1.18 µM | [5] 21.1 µM | [11] 17.2 µM and 27.6 µM | [8] 18.7 µM and 23.7 µM | [12] 27.1 µM and 17.2 µM
inactive: [9]

CC(C)Cn1cnc2c(N)nc3ccccc3c21
active: [5] 16.6 µM
inactive: [1] | [2] | [9] | [3] | [7]

CC(C)(C#N)c1cc(Cn2cncn2)cc(C(C)(C)C#N)c1
not listed: [1] | [4]
inactive: all other assays above

CC(C)(C)C(=O)OCOP(=O)(COCCn1cnc2c(N)ncnc21)OCOC(=O)C(C)(C)C
inactive: [1] | [2] | [7]
active: [9] 2.64 µM and 10.4 µM | [5] 188 nM and 1 nM | [11] 3.47 µM and 10.9 µM | [6] 2.99 µM and 662 nM | [8] 26.6 µM and 23.5 µM | [12] 15.4 µM and 27.1 µM

CN1CCCC(n2nc(Cc3ccc(Cl)cc3)c3ccccc3c2=O)CC1 (stereo not drawn)
inactive: [1] | [2]
active: [10] 0.935 µM | [5] 0.833 µM | [11] 2.43 µM | [6] 1.18 µM | [7] 9.35 µM | [8] 2.35 µM | [12] 27.3 µM and 4.82 µM

Cc1nnc(NS(=O)(=O)c2ccc(N)cc2)s1
inactive: [2] | [9] | [7] | [8]
active: [5] 0.833 µM

Cc1nnc(C(=O)NC(C)(C)c2nc(C(=O)NCc3ccc(F)cc3)c(O)c(=O)n2C)o1
not listed: [4] | [10]
inactive: all other assays above

CN(C)CCc1c[nH]c2ccc(CS(=O)(=O)N3CCCC3)cc12
not listed: [4] | [10]
inactive: all other assays above

CC(C)(C)NC(=O)[C@H]1CC[C@H]2[C@@H]3CC[C@H]4NC(=O)C=C[C@]4(C)[C@H]3CC[C@]12C
active: [4] 14.8 µM | [8] 14.8 µM
inactive: [1] | [2] | [9] | [7]

COC(=O)Nc1nc2ccc(C(=O)c3ccccc3)cc2[nH]1
inactive: [2]
active: [1] 699 nM and 2.96 µM | [9] 210 nM and 3.3 µM | [3] 106 nM and 1.18 µM | [5] 53.1 nM and 332 nM | [11] 347 nM and 2.43 µM | [6] 0.188 µM | [8] 66.8 nM and 662 nM | [12] 8.57 µM
